# Measured values reported in PubChem BioAssay.
# Calls of active or inactive are those of the source.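 How the source made its calls, unless noted: active means inhibition over a set limit, the all-compound mean plus 3 SD, in both replicate runs; inconclusive means over that limit in just one replicate run; inactive means at or under that limit in both runs.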
# Experiment: RAM pathway blockade in budding yeast – dse1pr::URA3 reporter, 5-FOA selection, pilot screen (AID 869);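 further: 0% = DMSO wells with no growth and 100% = 10 µM 1-NA-PP1 with full growth; RAM network block rescues cells from 5-FOA so hits raise OD615 growth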
# Settings: S. cerevisiae dse1pr::URA3 5-FOA growth, OD615, 2 d; at 10 µM; stronger effect = higher value; strain carries analog-sensitive mutant Cbk1 kinase
row,SMILES,inhibition
1,Cc1cc(Nc2ccc(F)cc2C)n2nc(C)nc2n1,2.01% (inactive)
2,CC(=O)c1cccc(NC(=O)Cn2cc3c(n2)CCCC3)c1,0.1% (inactive)
3,O=C(Nc1nc(-c2cccs2)cs1)c1ccc(S(=O)(=O)N2CCCCC2)cc1,1.4% (inactive)
4,Cc1cc(OCCN2CCCC2)ccc1C(C)C,2.1% (inactive)
5,CCN1C(=O)c2ccccc2S(=O)c2ccc(C(=O)N3CCN(C(=O)c4ccco4)CC3)cc21 (stereo not given),1.33% (inactive)
6,N#Cc1c(SCC(N)=O)nc2c(c1-c1ccc(O)cc1)CCCC2,3.51% (inactive)
7,COCCCN1CC23C=CC(O2)C(C(=O)O)C3C1=O (stereo not given),-0.105% (inactive)
8,COC(=O)C1C(O)=C(C=NCC(C)N=CC2=C(O)C(C(=O)OC)C(C)(C)CC2=O)C(=O)CC1(C)C (stereo not given),2.5% (inactive)
9,CN1CCc2c(c3ccccc3n2Cc2ccccc2)C1,1.27% (inactive)
10,CC(=O)c1c(C)[nH]c(C(=O)N2c3ccccc3CC2C)c1C (stereo not given),0.755% (inactive)
11,Cc1ccc(-c2nn3c(C)nnc3s2)cc1NC(=O)COc1ccc(Cl)cc1,2.17% (inactive)
12,O=C(c1cc(-c2cccc(O)c2)on1)N1CCCCC1,-0.46% (inactive)
13,CCOC(=O)c1oc2cc(O)ccc2c(=O)c1-c1ccccc1OC,-0.595% (inactive)
14,COc1ccc(C(=O)c2cn[nH]c2-c2cc(Cl)ccc2O)cc1,1.17% (inactive)
15,O=C(Nc1nnc(-c2ccc(Cl)s2)o1)C1CCCCC1,3.44% (inactive)
16,CN(C)c1ccc(NC(=O)c2cccc(N3C(=O)CCC3=O)c2)cc1,-0.005% (inactive)
17,Cc1onc(-c2ccccc2Cl)c1C(=O)N1CCCCC1C(=O)O (stereo not given),0.055% (inactive)
18,COc1ccc(OCC(=O)Nc2ccccc2OC)cc1,0.82% (inactive)
19,COC(=O)c1ccc2c(=O)n3c(nc2c1)SCC(c1ccccc1)=N3,2.39% (inactive)
20,CCOC(=O)Nc1ccc2c(c1)N(C(=O)N(CC)CC)c1ccccc1CC2,2.9% (inactive)

row,SMILES,inhibition
1,Cc1c(C(=O)Nc2ccc(F)cc2)oc2ccc(S(=O)(=O)N3CCCC3)cc12,3.88% (inactive)
2,COc1cc(OC)cc(-c2nc(-c3ccc(Br)cc3)no2)c1,3.5% (inactive)
3,O=C(Nc1nnc(-c2ccccc2)o1)c1nc2ccccc2s1,1.39% (inactive)
4,Cc1c(C(=O)NCc2cccnc2)oc2ccccc12,1.27% (inactive)
5,Cc1cccn2cc(-c3ccc(F)cc3)nc12,1.56% (inactive)
6,O=C(NCCN1CCOCC1)c1ccc2c(c1)ncn2C1CCCC1,1.44% (inactive)
7,COC(=O)CSc1nc2ccccc2nc1SCC(=O)OC,2.12% (inactive)
8,O=C(O)c1ccccc1C(=O)NCc1ccccc1,0.27% (inactive)
9,CC(C)(C)SCCNS(=O)(=O)c1ccc(F)cc1,0.725% (inactive)
10,COC(=O)C1C(=O)c2c([nH]c(C(=O)OC3CCCCC3)c2C)CC1C (stereo not given),0.105% (inactive)
11,O=S(=O)(CCc1nnc(-c2ccccc2)o1)c1ccc2ccccc2c1,1.96% (inactive)
12,O=C(Cn1cnc2c(cnn2-c2ccccc2)c1=O)c1ccc(Cl)cc1,0.5% (inactive)
13,O=C(c1ccc2nc(N3CCOCC3)sc2c1)N1CCN(C(=O)c2ccco2)CC1,0.86% (inactive)
14,O=C(CCn1c(=O)sc2ccccc21)NCc1ccccc1,2% (inactive)
15,CC1(C)Oc2ccc3ccc(=O)oc3c2/C(=C/N)C1=O,0.535% (inactive)
16,COc1ccc(C2N3CC4(C)CN2CC(C)(C3)C4=O)cc1OC (stereo not given),1.67% (inactive)
17,O=C(NCCn1ccc2ccccc21)c1ccc2c(c1)OCO2,0.58% (inactive)
18,Cc1occc1C(=O)NCc1ccc2c(c1)OCO2,1.78% (inactive)
19,CC1(C)NC(C)(C)c2nonc2/C1=N\O,1.34% (inactive)
20,CCn1c(C)nc2cc(S(=O)(=O)N3CCCC3)ccc21,0.805% (inactive)

# Experiment: RAM signaling pathway blockade in yeast – S. cerevisiae, Pdr1DBD-CYC8 efflux-inhibited sensitized strain, primary screen (AID 1298;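 active means RAM network inhibition above 8.4% in each of two replicates, 3 SD over the compound average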;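 further: 0% = DMSO untreated cells without growth and 100% = 10 µM 1-NA-PP1 full growth; higher means more yeast growth rescued from 5-FOA killing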)
# Settings: S. cerevisiae cbk1-as DSE1-URA3 strain, 5-FOA growth OD615, 2 d; at 50 µM; stronger effect = higher value
row,SMILES,RAM network inhibition
1,Cc1cc(Nc2ccc(F)cc2C)n2nc(C)nc2n1,5.08% (inactive)
2,CC(=O)c1cccc(NC(=O)Cn2cc3c(n2)CCCC3)c1,2.14% (inactive)
3,O=C(Nc1nc(-c2cccs2)cs1)c1ccc(S(=O)(=O)N2CCCCC2)cc1,4.06% (inactive)
4,Cc1cc(OCCN2CCCC2)ccc1C(C)C,8.59% (inactive)
5,CCN1C(=O)c2ccccc2S(=O)c2ccc(C(=O)N3CCN(C(=O)c4ccco4)CC3)cc21 (stereo not given),7.96% (inactive)
6,N#Cc1c(SCC(N)=O)nc2c(c1-c1ccc(O)cc1)CCCC2,4.51% (inactive)
7,COCCCN1CC23C=CC(O2)C(C(=O)O)C3C1=O (stereo not given),4.16% (inactive)
8,COC(=O)C1C(O)=C(C=NCC(C)N=CC2=C(O)C(C(=O)OC)C(C)(C)CC2=O)C(=O)CC1(C)C (stereo not given),0.9% (inactive)
9,CN1CCc2c(c3ccccc3n2Cc2ccccc2)C1,5.12% (inactive)
10,CC(=O)c1c(C)[nH]c(C(=O)N2c3ccccc3CC2C)c1C (stereo not given),3.82% (inactive)
11,Cc1ccc(-c2nn3c(C)nnc3s2)cc1NC(=O)COc1ccc(Cl)cc1,6.41% (inactive)
12,O=C(c1cc(-c2cccc(O)c2)on1)N1CCCCC1,4.74% (inactive)
13,CCOC(=O)c1oc2cc(O)ccc2c(=O)c1-c1ccccc1OC,5.56% (inactive)
14,COc1ccc(C(=O)c2cn[nH]c2-c2cc(Cl)ccc2O)cc1,3.53% (inactive)
15,O=C(Nc1nnc(-c2ccc(Cl)s2)o1)C1CCCCC1,3.62% (inactive)
16,CN(C)c1ccc(NC(=O)c2cccc(N3C(=O)CCC3=O)c2)cc1,4.75% (inactive)
17,Cc1onc(-c2ccccc2Cl)c1C(=O)N1CCCCC1C(=O)O (stereo not given),4.06% (inactive)
18,COc1ccc(OCC(=O)Nc2ccccc2OC)cc1,-2.32% (inactive)
19,COC(=O)c1ccc2c(=O)n3c(nc2c1)SCC(c1ccccc1)=N3,10.7% (inactive)
20,CCOC(=O)Nc1ccc2c(c1)N(C(=O)N(CC)CC)c1ccccc1CC2,2.11% (inactive)

row,SMILES,RAM network inhibition
1,Cc1c(C(=O)Nc2ccc(F)cc2)oc2ccc(S(=O)(=O)N3CCCC3)cc12,3% (inactive)
2,COc1cc(OC)cc(-c2nc(-c3ccc(Br)cc3)no2)c1,8.01% (inactive)
3,O=C(Nc1nnc(-c2ccccc2)o1)c1nc2ccccc2s1,0.11% (inactive)
4,Cc1c(C(=O)NCc2cccnc2)oc2ccccc12,1.07% (inactive)
5,Cc1cccn2cc(-c3ccc(F)cc3)nc12,-1.54% (inactive)
6,O=C(NCCN1CCOCC1)c1ccc2c(c1)ncn2C1CCCC1,4.43% (inactive)
7,COC(=O)CSc1nc2ccccc2nc1SCC(=O)OC,7.83% (inactive)
8,O=C(O)c1ccccc1C(=O)NCc1ccccc1,1.13% (inactive)
9,CC(C)(C)SCCNS(=O)(=O)c1ccc(F)cc1,0.56% (inactive)
10,COC(=O)C1C(=O)c2c([nH]c(C(=O)OC3CCCCC3)c2C)CC1C (stereo not given),2.04% (inactive)
11,O=S(=O)(CCc1nnc(-c2ccccc2)o1)c1ccc2ccccc2c1,10.4% (inactive)
12,O=C(Cn1cnc2c(cnn2-c2ccccc2)c1=O)c1ccc(Cl)cc1,3.34% (inactive)
13,O=C(c1ccc2nc(N3CCOCC3)sc2c1)N1CCN(C(=O)c2ccco2)CC1,3.05% (inactive)
14,O=C(CCn1c(=O)sc2ccccc21)NCc1ccccc1,2.7% (inactive)
15,CC1(C)Oc2ccc3ccc(=O)oc3c2/C(=C/N)C1=O,-0.57% (inactive)
16,COc1ccc(C2N3CC4(C)CN2CC(C)(C3)C4=O)cc1OC (stereo not given),0.11% (inactive)
17,O=C(NCCn1ccc2ccccc21)c1ccc2c(c1)OCO2,6.97% (inactive)
18,Cc1occc1C(=O)NCc1ccc2c(c1)OCO2,1.93% (inactive)
19,CC1(C)NC(C)(C)c2nonc2/C1=N\O,-0.43% (inactive)
20,CCn1c(C)nc2cc(S(=O)(=O)N3CCCC3)ccc21,2.71% (inactive)
